Bioassay records deposited in PubChem by National Center for Advancing Translational Sciences (NCATS).
The list is not random: actives were taken first. Their share in the collection is about 0.85%.
TDP1 inh – blocks human tyrosyl-DNA phosphodiesterase 1 | actives 0.28% (n = 350,000) | Potency, µM (doses to about 130 µM), without a hit: top-dose activity change, negative = inhibition, hits mostly inhibitors | recombinant TDP1, AlphaScreen DNA substrate cleavage | AID 485290 | Q9NUW8; note: nearly all actives have a fitted effect of over 40% in size
Target sequence (Q9NUW8 whole entry, looked up): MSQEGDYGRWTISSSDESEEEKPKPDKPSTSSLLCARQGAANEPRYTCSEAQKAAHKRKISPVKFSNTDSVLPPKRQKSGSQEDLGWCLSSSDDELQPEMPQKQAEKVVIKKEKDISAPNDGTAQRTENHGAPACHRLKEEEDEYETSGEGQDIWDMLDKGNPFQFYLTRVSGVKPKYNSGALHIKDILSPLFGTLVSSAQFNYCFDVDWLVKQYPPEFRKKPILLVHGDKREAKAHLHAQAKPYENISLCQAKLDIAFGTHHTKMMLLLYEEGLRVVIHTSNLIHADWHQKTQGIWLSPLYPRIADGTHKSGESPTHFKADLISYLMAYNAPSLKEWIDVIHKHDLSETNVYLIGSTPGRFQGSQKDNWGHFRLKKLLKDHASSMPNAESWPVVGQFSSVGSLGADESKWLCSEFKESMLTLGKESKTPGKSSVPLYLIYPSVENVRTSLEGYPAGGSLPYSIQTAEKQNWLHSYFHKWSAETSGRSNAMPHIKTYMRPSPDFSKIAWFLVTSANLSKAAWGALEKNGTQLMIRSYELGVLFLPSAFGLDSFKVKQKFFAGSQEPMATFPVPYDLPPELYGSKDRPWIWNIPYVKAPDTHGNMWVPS
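Recombinant E. coli-expressed Tdp1 (1 nM) preincubated with compound 15 min at RT, then 5'-biotin/3'-phosphotyrosine-FITC DNA substrate (15 nM) added for 5 min. AlphaScreen beads (10 ug/ml) added, 10 min RT; tyrosine-FITC cleavage read as signal loss.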
BLM helicase inh – Bloom syndrome helicase (human) inhibition; P54132; recombinant BLM DNA unwinding, fluorescence dequenching; Potency, µM (titrated, usually from 56.1 µM), without a hit: at the highest dose activity change, negative = inhibition, usual class: inhibitors; actives 0.2% (n = 350,000); AID 2528;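 note: plate controls were vehicle for no effect and no enzyme for full effect; nearly all actives have a fitted effect of over 35% in size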
RECQ1 inh-1 – inhibitors of human RECQ1 DNA helicase; P46063; RECQ1 DNA unwinding, red fluorescence kinetic read; Potency, µM (series often up to 57.3 µM), inactives show at the highest dose activity, negative = inhibition, most hits filed as inhibitors; actives 0.54% (n = 240,000); AID 2549;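 note: plate controls were vehicle for no effect and no enzyme for full effect; nearly all actives have a fitted effect of over 30% in size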
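50 nM RECQ1T1 preincubated 15 min with compound in Tris pH 8.0 buffer with MgCl2, DTT, Tween-20 and 2.5 ug/ml poly(dI-dC); started with 200 nM TAMRA/BHQ-2 forked duplex and 2 mM ATP. Unwinding read as fluorescence (525/598 nm), two reads 2 h apart.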
GLS inh – inhibitors of human glutaminase (GLS). O94925. Potency, µM (highest dose often 45.5 µM), for inactives: at the highest dose activity change, negative = inhibition, actives largely listed as inhibitors. AID 624170. actives 0.21% (n = 410,000). GLS enzymatic activity, qHTS titration
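Human kidney-isoform GLS in 45 mM KH2PO4 pH 8.2, 0.02% Tween-20, with compound, started with 1mM L-Glutamine (added stock). Glutamate oxidase/HRP/Amplex red coupled fluorescence read at start and after 30 min at RT.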
APEX1 inh – APE1 (human) endonuclease inhibition; AID 2517; actives 0.35% (n = 350,000); Potency, µM (highest dose often 65.8 µM), inactives show top-dose activity change, negative = inhibition, hits mostly inhibitors; P27695; recombinant APE1, TAMRA/BHQ-2 abasic DNA cleavage fluorescence;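 note: plate controls were vehicle for no effect and reference inhibitor for full effect; nearly all actives have a fitted effect of over 55% in size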
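0.75 nM APE1 + cpd, 15 min RT; start w/ 50 nM TAMRA/BHQ-2 THF-abasic dsDNA; kinetic fluor 525/598 nm ×3 reads @60 s; Δ(read3−read1); normalized to DMSO and NSC13755 control wells.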
Tb PGK inh – inhibitors of T. brucei phosphoglycerate kinase. P07378. PGK/GAPDH coupled, Kinase-Glo luminescence, 60 min. Potency, µM (highest dose often 57.5 µM), without a hit: at the highest dose activity change, negative = inhibition, most hits filed as inhibitors. actives 0.043% (n = 380,000); note: nearly all actives have a fitted effect of over 60% in size
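Recombinant glycosomal PGK reaction used 1,3-bisphosphoglycerate generated in-well by GAPDH (100nM final) in 100mM TEA pH 7.6, 5mM MgCl2, 0.01% Tween-20. After 60 minutes at room temperature, ATP was read by Kinase-Glo Plus luminescence end-point.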
RECQ1 conf – confirmation of human RECQ1 helicase inhibitors. actives 28% (n = 610). shares compounds with RECQ1 inh-1. RECQ1 helicase DNA unwinding, fluorescence. Potency, µM (highest dose often 229 µM), for inactives: at the top dose activity change, negative = inhibition, actives largely listed as inhibitors; note: nearly all actives have a fitted effect of over 45% in size
RECQ1 ADP FP – counter-screen for RECQ1 inhibitors: ADP displacement. shares compounds with RECQ1 inh-1. ADP fluorescence polarization displacement counterscreen. Potency, µM (series often up to 228 µM), for the others: at the highest dose activity change, negative = inhibition, most hits filed as inhibitors. actives 27% (n = 530); note: nearly all actives have a fitted effect of over 45% in size
RECQ1 inh-2 – blocks human RECQ1 DNA unwinding; shares compounds with RECQ1 inh-1; recombinant RECQ1 DNA unwinding, red fluorescence; Potency, µM (highest dose often 119 µM), for the others: at the top dose activity, negative = inhibition, usual class: inhibitors; actives 15% (n = 1,100); AID 504841; note: nearly all actives have a fitted effect of over 50% in size
An asterisk follows results filed as active; i = inactive; ? = inconclusive; / = no result given; [ ] = another dose, or the depositor's remark. Calls come from the whole dose curve; as a rule, active = well fitted curve in the direction sought with a large enough effect; inconclusive = small, poorly fitted or top-dose-only effect, or another doubt; inactive = no such curve, though single readings can be large; an effect the other way counts as inactive or inconclusive. Unless noted, % is set by controls: 0 for no effect and ±100 for the full control effect; potency is the fitted concentration of half-maximal effect.

SMILES | TDP1 inh | BLM helicase inh | RECQ1 inh-1 | GLS inh | APEX1 inh | Tb PGK inh | RECQ1 inh-2 | others
CO/N=C(/C(=O)N[C@@H]1C(=O)N2C(C(=O)OC(C)OC(C)=O)=C(COC(N)=O)CS[C@H]12)c1ccco1 (some centres not stated) | / | / | / | 0% | / | / | /
C=C1c2cccc(O)c2C(O)=C2C(=O)[C@]3(O)C(O)=C(C(N)=O)C(=O)C(N(C)C)C3C(O)C12 (some centres not stated) | / | -4% | 8.9µM* | / | 4µM* | / | -13% | RECQ1 conf=?;RECQ1 ADP FP=7.9µM*
O=C(c1ccc(S(=O)(=O)NCc2ccco2)cc1)N1CCCC1 | 7% | -2% | 0% | 6% | -1% | 0% | /
C#CCN1C(=O)S/C(=C\c2ccc(-c3ccc(Cl)c(C(=O)O)c3)o2)C1=O | / | -7% | / | -7% | 4% | -19% | /
COc1cc(OC)cc(C(=O)NNC(=O)c2ccc(S(=O)(=O)N3CC(C)OC(C)C3)cc2)c1 (configuration not stated) | 3% | 1% | 0% | -2% | -12% | -8% | / | RECQ1 conf=10%;RECQ1 ADP FP=-1%
Cc1ccc(CNc2cccc(N3CCCCC3)c2)cc1 | / | / | / | / | 13% | / | /
Cc1sc(-n2cccc2)c(C(=O)O)c1C | -12% | -11% | ? | -8% | -4% | -7% | ?
O=C(O)CC(CCc1ccccc1)OC1OC(CO)C(O)C(O)C1O (configuration not stated) | / | -9% | 3.5µM* | ? | 0.35µM* | ? | / | RECQ1 conf=-11%[114 µM]
CCNC(=O)[C@H]1CCCN1C(=O)[C@H](CCCN=C(N)N)NC(=O)[C@H](CC(C)C)NC(=O)[C@H](CC(C)C)NC(=O)[C@@H](Cc1ccc(O)cc1)NC(=O)[C@H](CO)NC(=O)[C@@H](Cc1c[nH]c2ccccc12)NC(=O)[C@H](Cc1cnc[nH]1)NC(=O)[C@@H]1CCC(=O)N1 | / | / | / | 20% | / | / | /
CN[C@@H]1[C@@H](O)[C@@H](O[C@@H]2[C@@H](O)[C@H](OC3OC(CN)=CCC3N)[C@@H](N)C[C@H]2N)OC[C@]1(C)O (some centres not stated) | / | / | / | / | 1%[21 µM] | / | /
COc1ccc(-c2nc3cnc(N4CCNCC4)nc3n(Cc3cccc(OC)c3)c2=O)cc1 | / | ? | ? | / | ? | / | ?
O=C1c2c(O)cc(O)cc2OC(c2ccc(O)c(O)c2)C1O (configuration not stated) | -2%[56.1 µM] | -1% | -5% | / | ? | / | /
C=CC[N@@+]12CC[C@@]34c5ccccc5N5/C=C6/[C@H]7C[C@H]8[C@@]9(CC[N@@+]8(CC=C)C/C7=C/CO)c7ccccc7N(/C=C(/[C@@H](C[C@@H]31)/C(=C\CO)C2)[C@H]54)[C@@H]69 | / | / | / | / | -1%[21 µM] | / | /
Cc1cccc(C)c1NC(=O)CN | / | 3% | -3% | ? | -1% | 0% | /
Oc1ccc(C(O)CNCCCCCCNCC(O)c2ccc(O)c(O)c2)cc1O (configuration not stated) | / | 2% | / | 69% | / | / | /
CC(C(O)c1ccccc1)N(C)CCOC(c1ccccc1)c1ccccc1 (configuration not stated) | / | / | / | -1% | / | / | /
CCN(CCCCN1C(=O)c2ccccc2C1=O)c1ccc2c(c1)C(=O)N(C)C2=O | / | -24% | 28µM* | -9% | ? | / | ?
COC(=O)c1c(NC(=O)/C=C/C(=O)O)sc(C)c1-c1ccc(C(C)C)cc1 | 5% | -5% | ? | 4% | -3% | -11% | -45%
Cc1oc2ncn(C)c(=O)c2c1C(=O)N(Cc1ccccc1)C(C)C | -1% | 2% | / | 0% | / | -6% | /
